# In PubChem BioAssay:
# Unmarked numbers belong to inactive results. The list shows a part of the results. Active and inactive are the calls of the source.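 Rule for the calls, unless noted: active = inhibition above the hit cutoff set in the earlier primary screen (cut at about 27% in these data); inactive = the rest.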
# Experiments:
# [1] = biological target: Protein phosphatase methylesterase 1 (Homo sapiens) (UniProt Q9Y570); assay: PME-1 inhibitor activity retest, confirmation, biochemical, fluorescence polarization, FP-Rh probe, triplicate (AID 2171); settings: recombinant PME-1, FP-Rh probe fluorescence polarization; at 5.9 µM; hits give high values;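 note: 0% = enzyme with DMSO and 100% = wells lacking PME-1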
# [2] = biological target: Bcl-2-like protein 1 (Homo sapiens) (UniProt Q07817); assay: Bcl-xL inhibitors blocking Bim BH3 binding, confirmation, counter-screen for MCL1 inhibitor project, biochemical, fluorescence polarization (AID 2166;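 active = inhibition above a cutoff equal to the mean inhibition of all tested compounds plus 3 SD, cut at about 30% in these data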); settings: GST-Bcl-xL / FITC-Bim BH3 peptide FP binding; at 10.9 µM; hits give high values
# [3] = biological target: Induced myeloid leukemia cell differentiation protein Mcl-1 (Homo sapiens) (UniProt Q07820); assay: inhibitors of MCL1 binding to BIM-BH3, confirmation, biochemical, fluorescence polarization, triplicate (AID 2168;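 active = inhibition above the average of all tested compounds plus 3 SD, cut at about 40% in these data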;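 note: 0% = DMSO wells and 100% = unlabeled Bim-BH3 control peptide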); settings: GST-MCL1 / FITC-Bim-BH3 fluorescence polarization; at 10.9 µM; hits give high values
# [4] = growth loss of phage-infected E. coli expressing H. pylori AddAB, confirmation, AddAB inhibitor project, absorbance, E. coli V3065, T4 phage, triplicate (AID 488942;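 active = mean inhibition above a set limit taken from the earlier primary screen, cut at about 13% in these data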;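 note: higher means less bacterial growth since AddAB block lets phage replicate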); settings: OD, at 11.9 µM, hits give high values, T4 phage with gene 2 nonsense mutations
# [5] = growth loss of RecBCD+ E. coli with mutant T4 phage, counter-screen for AddAB inhibitor project, absorbance, V66 E. coli (AID 488955;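 active = mean inhibition above the mean of solvent-only control wells plus 3 SD, cut at about 4% in these data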;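 note: optical density read after an 18 h incubation at 37 °C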); settings: OD growth, at 11.9 µM, hits give high values
# [6] = bacterial viability inhibition counter-screen, confirmation, counter-screen for AddAB inhibitor project, absorbance (AID 488956; in the data active = inhibition above about 25%); settings: absorbance (AddAB counterscreen), at 11.9 µM, hits give high values
# [7] = biological target: Serine protease HTRA1 (Homo sapiens) (UniProt Q92743); assay: HTRA1 protease inhibitors, retest, confirmation, biochemical, fluorescence polarization (AID 540248;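 active = mean inhibition over three repeats above a set limit taken from the earlier primary screen, cut at about 37% in these data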;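 note: 0% = HTRA1 with DMSO and 100% = wells lacking HTRA1; inhibitors block probe binding so polarization drops and inhibition rises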); settings: recombinant HTRA1, FP-rhodamine activity-based probe, at 5.96 µM, hits give high values
# [8] = compounds interfering with TAMRA-BSA probe, counter-screen for TCR-CD3 interaction inhibitor project, biochemical, fluorescence, TAMRA-labeled BSA (AID 652035; in the data active = inhibition above about 23%;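 note: 0% = buffer low control and 100% = reference high control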); settings: TAMRA-labeled BSA probe fluorescence counterscreen; at 9.4 µM; hits give high values
# [9] = test system: T-cell receptor (TCR)-CD3 interaction, human; assay: TCR-CD3 interaction inhibitors, retest, confirmation, biochemical, fluorescence, TAMRA-labeled TCR probe (AID 652036; in the data active = inhibition above about 19%); settings: TAMRA-labeled TCR probe fluorescence binding assay; at 9.4 µM; hits give high values
# [10] = biological target: (Lyso)-N-acylphosphatidylethanolamine lipase (Mus musculus) (UniProt Q8VD66); assay: ABHD4 inhibitors, retest, confirmation, biochemical, fluorescence polarization, mouse (AID 720658;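 active = mean inhibition across replicates above the hit cutoff set in the primary screen, cut at about 30% in these data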;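 note: 0% = wild-type ABHD4 with DMSO and 100% = catalytically dead S159A mutant with DMSO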); settings: purified mABHD4, FP-Rh probe fluorescence polarization; at 8.92 µM; hits give high values
# [11] = biological target: Nuclear receptor subfamily 5 group A member 2 (Homo sapiens) (UniProt O00482); assay: LRH-1 (NR5A2) inverse agonists, retest, confirmation, cell-based, luminescence (AID 651613; in the data active = inhibition above about 42%;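 note: HEK293T cells co-transfected with LRH-1 and StAR promoter luciferase reporter; 0% = vehicle wells and 100% = parental cells lacking receptor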); settings: cell-based LRH-1 luciferase reporter, inverse agonism; at 3.6 µM; hits give high values
# [12] = biological target: Steroidogenic factor 1 (Homo sapiens) (UniProt Q13285); assay: SF1 (NR5A1) inverse agonists, counter-screen for LRH-1 inverse agonist project, cell-based, luminescence, high throughput (AID 651614; in the data active = inhibition above about 44%;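 note: cells cotransfected with StAR promoter reporter and SF1 expression vector; 0% = vehicle on cells with receptor and 100% = vehicle on cells lacking receptor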); settings: cell-based SF1 luciferase reporter, at 3.6 µM, hits give high values
# [13] = biological target: Nuclear receptor coactivator 3 (Homo sapiens) (UniProt Q9Y6Q9); assay: SRC3 coactivator transcriptional activity inhibitors, confirmation, cell-based, luminescence, quadruplicate (AID 588792;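 active = mean inhibition over 43.08%, the solvent-only control mean plus 3 SD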;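 note: 0% = DMSO treated cells and 100% = gossypol at 36 µM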); settings: HEK293 GAL4-SRC3 luciferase reporter, at 3.6 µM, hits give high values
# [14] = test system: transactivating tegument protein VP16 (Human herpesvirus 1), Gal4-VP16 luciferase reporter; assay: VP16 transactivation inhibitors, counter-screen for SRC3 inhibitor project, cell-based, luminescence, high throughput (AID 588794; in the data active = inhibition above about 30%); settings: mammalian cells, VP16-driven luciferase reporter luminescence; at 3.6 µM; hits give high values
# [15] = biological target: Nuclear receptor coactivator 1 (Homo sapiens) (UniProt Q15788); assay: SRC1 coactivator transcriptional activity inhibitors, confirmation, cell-based, luminescence, quadruplicate (AID 588820;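 active = mean inhibition above 46.68%, the untreated control wells mean plus 3 SD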;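 note: 0% = DMSO wells and 100% = gossypol 36 µM treated wells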); settings: HEK293 GAL4-SRC1 luciferase reporter, at 3.6 µM, hits give high values
# [16] = VP16 transactivation inhibitors, counter-screen for SRC1 inhibitor project, cell-based, luminescence, high throughput (AID 588824; in the data active = inhibition above about 25%); settings: cell-based VP16 transactivation luciferase luminescence; at 3.6 µM; hits give high values
# [17] = StAR promoter reporter inhibitors, counter-screen for LRH-1 inverse agonist project, cell-based, luminescence, high throughput (AID 651611; in the data active = inhibition above about 28%); settings: StAR promoter luciferase reporter counterscreen, at 3.6 µM, hits give high values
# [18] = VP16 transactivation reporter inhibitors, counter-screen for LRH-1 inverse agonist project, cell-based, luminescence, high throughput (AID 651615; in the data active = inhibition above about 33%); settings: Gal4-VP16 luciferase reporter cells, at 3.6 µM, hits give high values
# [19] = biological target: Protein-arginine deiminase type-4 (Homo sapiens) (UniProt Q9UM07); assay: human PAD4 inhibitors, confirmation, biochemical, fluorescence polarization (AID 488796;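 active = mean inhibition across replicates above the hit cutoff set by the earlier primary screen, cut at about 15% in these data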;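 note: inhibitors block active-site labeling by the probe so polarization falls; 0% = PAD4 with probe and DMSO and 100% = probe without PAD4 enzyme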); settings: recombinant PAD4, RCA probe fluorescence polarization; at 6.36 µM; hits give high values
# [20] = biological target: Oxysterols receptor LXR-beta (Homo sapiens) (UniProt P55055); assay: LXR agonists, Gal4 luciferase reporter, confirmation, counter-screen for hcDAF-12 agonist project, cell-based, luminescence, HEK293, H. contortus campaign (AID 743027;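 active = mean percent activation of the reporter above a cutoff set as the average over tested compounds plus their standard deviation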); settings: HEK293 Gal4-LXR tk-luc reporter, 24 h, at 6.8 µM, hits give high values, normalized: DMSO 0%, positive control 100%
# [21] = test system: Nuclear hormone receptor DAF-12 (Haemonchus contortus); assay: H. contortus DAF-12 receptor agonists, confirmation, cell-based, luminescence, HEK293, lit1-tk-luc, triplicate (AID 743032;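 active = mean activation across triplicate tests above the threshold derived from the earlier primary screen, cut at about 5.5% in these data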;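 note: 0% = DMSO only wells and 100% = 3 µM Δ7-dafachronic acid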); settings: HEK293 hcDAF-12 lit1-tk-luc reporter, at 6.8 µM, hits give high values, % of Δ7-dafachronic acid response
# [22] = biological target: Platelet-activating factor acetylhydrolase (Homo sapiens) (UniProt Q13093); assay: pPAFAH (PLA2G7) enzyme inhibitors, confirmation, biochemical, fluorescence polarization, human (AID 463230;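 active = mean inhibition of the triplicate above the hit cutoff set for the earlier primary screen, cut at about 25% in these data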;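 note: 0% = enzyme with DMSO and 100% = wells lacking pPAFAH enzyme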); settings: recombinant pPAFAH, FP-Rh probe fluorescence polarization; at 3.39 µM; hits give high values
# Platelet-activating factor acetylhydrolase (Homo sapiens), sequence (Q13093 whole entry, looked up): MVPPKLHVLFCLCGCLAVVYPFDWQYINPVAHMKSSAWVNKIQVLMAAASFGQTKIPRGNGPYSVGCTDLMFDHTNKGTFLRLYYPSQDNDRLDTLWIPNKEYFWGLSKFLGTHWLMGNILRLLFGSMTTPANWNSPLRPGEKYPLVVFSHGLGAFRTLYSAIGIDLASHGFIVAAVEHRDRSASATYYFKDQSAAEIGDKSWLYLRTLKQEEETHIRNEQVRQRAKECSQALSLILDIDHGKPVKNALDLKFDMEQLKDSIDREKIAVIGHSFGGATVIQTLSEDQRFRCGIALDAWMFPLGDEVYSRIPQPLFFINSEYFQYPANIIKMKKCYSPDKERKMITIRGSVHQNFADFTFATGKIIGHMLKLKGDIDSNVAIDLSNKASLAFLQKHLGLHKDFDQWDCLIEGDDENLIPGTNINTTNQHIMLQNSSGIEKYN
# Steroidogenic factor 1 (Homo sapiens), sequence (Q13285 whole entry, looked up, the tested form may be a part): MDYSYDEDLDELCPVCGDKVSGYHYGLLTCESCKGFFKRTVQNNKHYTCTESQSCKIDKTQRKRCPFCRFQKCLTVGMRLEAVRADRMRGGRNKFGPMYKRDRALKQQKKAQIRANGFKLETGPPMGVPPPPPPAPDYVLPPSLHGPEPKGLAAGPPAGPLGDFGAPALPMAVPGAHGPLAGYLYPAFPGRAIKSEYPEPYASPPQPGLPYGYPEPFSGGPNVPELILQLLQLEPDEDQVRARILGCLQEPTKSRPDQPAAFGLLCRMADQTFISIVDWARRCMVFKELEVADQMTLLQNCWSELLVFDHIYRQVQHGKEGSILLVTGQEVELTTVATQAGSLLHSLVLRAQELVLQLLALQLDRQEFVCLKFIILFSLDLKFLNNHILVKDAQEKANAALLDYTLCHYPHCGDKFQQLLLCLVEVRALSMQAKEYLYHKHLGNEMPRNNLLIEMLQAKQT
# Induced myeloid leukemia cell differentiation protein Mcl-1 (Homo sapiens), sequence (Q07820 whole entry, looked up): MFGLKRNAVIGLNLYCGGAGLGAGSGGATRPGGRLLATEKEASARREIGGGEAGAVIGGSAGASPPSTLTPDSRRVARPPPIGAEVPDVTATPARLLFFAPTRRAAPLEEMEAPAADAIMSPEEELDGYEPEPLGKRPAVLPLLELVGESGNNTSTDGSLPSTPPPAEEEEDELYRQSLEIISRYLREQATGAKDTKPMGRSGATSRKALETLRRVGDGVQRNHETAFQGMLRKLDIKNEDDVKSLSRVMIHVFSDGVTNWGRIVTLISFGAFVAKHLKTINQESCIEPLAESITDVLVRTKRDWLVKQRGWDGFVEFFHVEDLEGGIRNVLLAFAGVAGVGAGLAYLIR
# Protein-arginine deiminase type-4 (Homo sapiens), sequence (Q9UM07 whole entry, looked up, the tested form may be a part): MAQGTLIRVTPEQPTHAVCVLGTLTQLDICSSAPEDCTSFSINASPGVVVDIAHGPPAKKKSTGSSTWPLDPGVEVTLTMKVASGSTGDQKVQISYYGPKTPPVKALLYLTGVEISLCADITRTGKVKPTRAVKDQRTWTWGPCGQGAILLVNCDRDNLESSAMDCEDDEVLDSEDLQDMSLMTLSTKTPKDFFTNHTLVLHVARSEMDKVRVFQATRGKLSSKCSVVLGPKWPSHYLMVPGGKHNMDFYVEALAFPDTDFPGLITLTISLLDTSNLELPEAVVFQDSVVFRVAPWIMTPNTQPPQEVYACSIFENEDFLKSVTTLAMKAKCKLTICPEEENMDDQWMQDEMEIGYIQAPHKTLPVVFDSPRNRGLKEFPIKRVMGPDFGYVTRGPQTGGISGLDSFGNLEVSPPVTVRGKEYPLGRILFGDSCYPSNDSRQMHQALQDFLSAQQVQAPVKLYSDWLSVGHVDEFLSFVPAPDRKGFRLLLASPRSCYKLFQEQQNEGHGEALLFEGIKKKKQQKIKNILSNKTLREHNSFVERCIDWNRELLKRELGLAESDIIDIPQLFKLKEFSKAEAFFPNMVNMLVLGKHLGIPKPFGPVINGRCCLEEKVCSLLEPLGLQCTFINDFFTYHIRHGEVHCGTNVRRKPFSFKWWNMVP
# Nuclear receptor subfamily 5 group A member 2 (Homo sapiens), sequence (O00482 whole entry, looked up): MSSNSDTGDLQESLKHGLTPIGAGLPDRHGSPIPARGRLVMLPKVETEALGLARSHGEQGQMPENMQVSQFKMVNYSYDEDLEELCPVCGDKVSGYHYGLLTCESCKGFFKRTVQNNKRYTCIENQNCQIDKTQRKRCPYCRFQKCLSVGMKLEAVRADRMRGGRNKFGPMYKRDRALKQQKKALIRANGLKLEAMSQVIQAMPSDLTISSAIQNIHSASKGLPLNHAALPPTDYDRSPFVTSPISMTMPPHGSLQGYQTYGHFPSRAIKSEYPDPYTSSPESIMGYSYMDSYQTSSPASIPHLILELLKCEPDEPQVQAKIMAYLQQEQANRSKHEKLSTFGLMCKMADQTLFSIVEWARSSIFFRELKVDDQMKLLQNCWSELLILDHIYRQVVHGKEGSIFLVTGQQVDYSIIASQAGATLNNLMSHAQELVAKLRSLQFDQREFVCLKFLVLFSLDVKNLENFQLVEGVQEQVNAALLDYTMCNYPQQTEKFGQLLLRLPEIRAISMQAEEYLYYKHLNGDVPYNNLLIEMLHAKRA
# Protein phosphatase methylesterase 1 (Homo sapiens), sequence (Q9Y570 whole entry, looked up): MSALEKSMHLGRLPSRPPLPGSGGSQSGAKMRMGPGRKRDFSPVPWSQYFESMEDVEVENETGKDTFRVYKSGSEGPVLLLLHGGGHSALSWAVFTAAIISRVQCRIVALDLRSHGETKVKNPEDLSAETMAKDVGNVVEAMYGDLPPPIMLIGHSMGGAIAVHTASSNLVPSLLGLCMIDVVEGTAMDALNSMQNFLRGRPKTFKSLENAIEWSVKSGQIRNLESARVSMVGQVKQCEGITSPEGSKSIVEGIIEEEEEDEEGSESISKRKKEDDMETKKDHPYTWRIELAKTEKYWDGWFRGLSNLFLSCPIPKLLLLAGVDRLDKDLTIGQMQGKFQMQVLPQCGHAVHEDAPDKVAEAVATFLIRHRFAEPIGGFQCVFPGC
# Bcl-2-like protein 1 (Homo sapiens), sequence (Q07817 whole entry, looked up): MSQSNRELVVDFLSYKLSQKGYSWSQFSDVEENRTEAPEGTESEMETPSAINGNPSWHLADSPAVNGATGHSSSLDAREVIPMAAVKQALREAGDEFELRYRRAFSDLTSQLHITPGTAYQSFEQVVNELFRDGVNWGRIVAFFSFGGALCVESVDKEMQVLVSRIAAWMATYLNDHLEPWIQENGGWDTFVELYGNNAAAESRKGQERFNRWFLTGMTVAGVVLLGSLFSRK
# Nuclear receptor coactivator 3 (Homo sapiens), sequence (Q9Y6Q9 whole entry, looked up, the tested form may be a part): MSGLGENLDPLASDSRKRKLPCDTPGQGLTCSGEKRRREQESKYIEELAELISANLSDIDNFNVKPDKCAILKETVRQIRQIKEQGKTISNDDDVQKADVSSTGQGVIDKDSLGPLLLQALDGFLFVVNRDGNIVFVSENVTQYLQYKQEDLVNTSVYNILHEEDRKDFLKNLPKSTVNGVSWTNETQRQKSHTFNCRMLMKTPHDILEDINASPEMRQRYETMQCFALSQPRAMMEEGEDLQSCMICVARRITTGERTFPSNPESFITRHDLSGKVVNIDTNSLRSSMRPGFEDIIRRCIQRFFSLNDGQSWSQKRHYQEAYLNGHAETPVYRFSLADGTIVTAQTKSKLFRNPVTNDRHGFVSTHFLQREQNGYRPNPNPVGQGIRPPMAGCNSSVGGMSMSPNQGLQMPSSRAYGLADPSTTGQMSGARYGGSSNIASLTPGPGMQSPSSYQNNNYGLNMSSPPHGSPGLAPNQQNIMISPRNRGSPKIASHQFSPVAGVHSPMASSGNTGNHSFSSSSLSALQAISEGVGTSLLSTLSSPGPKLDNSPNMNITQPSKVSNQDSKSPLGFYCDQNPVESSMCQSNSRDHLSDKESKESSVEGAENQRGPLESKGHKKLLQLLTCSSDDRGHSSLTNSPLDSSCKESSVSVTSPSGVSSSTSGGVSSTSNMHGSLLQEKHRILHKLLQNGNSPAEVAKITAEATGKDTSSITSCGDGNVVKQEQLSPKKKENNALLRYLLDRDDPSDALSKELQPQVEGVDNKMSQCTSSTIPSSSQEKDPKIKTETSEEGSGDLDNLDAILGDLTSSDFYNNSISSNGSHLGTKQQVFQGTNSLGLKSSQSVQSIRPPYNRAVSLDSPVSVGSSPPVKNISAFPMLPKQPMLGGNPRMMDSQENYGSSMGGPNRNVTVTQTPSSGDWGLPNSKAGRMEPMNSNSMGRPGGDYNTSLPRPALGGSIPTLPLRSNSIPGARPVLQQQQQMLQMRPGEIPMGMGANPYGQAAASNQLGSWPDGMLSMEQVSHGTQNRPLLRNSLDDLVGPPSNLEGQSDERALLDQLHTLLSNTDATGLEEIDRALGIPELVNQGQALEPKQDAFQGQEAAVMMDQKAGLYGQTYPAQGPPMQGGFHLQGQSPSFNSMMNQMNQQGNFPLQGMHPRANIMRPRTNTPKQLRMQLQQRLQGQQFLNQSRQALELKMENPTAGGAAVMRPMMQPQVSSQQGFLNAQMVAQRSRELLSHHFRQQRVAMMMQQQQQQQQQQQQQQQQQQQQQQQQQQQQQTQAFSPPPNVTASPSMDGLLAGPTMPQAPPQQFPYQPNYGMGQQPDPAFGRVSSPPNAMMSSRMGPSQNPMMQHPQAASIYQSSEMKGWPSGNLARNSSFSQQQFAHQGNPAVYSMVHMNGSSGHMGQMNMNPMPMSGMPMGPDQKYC
# (Lyso)-N-acylphosphatidylethanolamine lipase (Mus musculus), sequence (Q8VD66 whole entry, looked up): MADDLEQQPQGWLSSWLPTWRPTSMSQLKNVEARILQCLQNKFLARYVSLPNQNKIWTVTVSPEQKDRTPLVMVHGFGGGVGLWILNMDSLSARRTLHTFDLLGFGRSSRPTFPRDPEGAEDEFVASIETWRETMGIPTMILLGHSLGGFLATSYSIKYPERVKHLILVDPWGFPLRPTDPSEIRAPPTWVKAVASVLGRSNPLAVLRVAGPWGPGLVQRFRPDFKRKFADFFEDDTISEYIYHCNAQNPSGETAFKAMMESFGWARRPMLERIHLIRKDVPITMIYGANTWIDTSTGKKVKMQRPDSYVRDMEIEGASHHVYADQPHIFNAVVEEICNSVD
smiles,measurement,setting,value
CCn1cc(C(=O)NCCCN2CCC(C)CC2)c(=O)c2cc(S(=O)(=O)N(C)C3CCCCC3)ccc21,inhibition,[1],31.6% (active)
O=c1ccc2c(-c3ccccc3S(=O)(=O)O)c3ccc(O)c(O)c3oc-2c1O,inhibition,[2],82.9% (active)
same,inhibition,[3],67.6% (active)
same,inhibition,[4],7.55%
same,inhibition,[5],11% (active)
same,inhibition,[6],2.03%
same,inhibition,[7],-1.72%
same,inhibition,[8],-101%
same,inhibition,[9],-20.4%
same,inhibition,[10],-24.3%
COc1ccc(/C=N/Nc2snc(SC)c2C#N)cc1OC,inhibition,[1],24.9%
O=S(=O)(Nc1cc2nc3ccccc3nc2n1Cc1ccccc1)c1ccc(Cl)cc1,inhibition,[1],42.4% (active)
Cc1cc(O)ccc1N=Cc1c(C(F)(F)F)[nH][nH]c1=O,inhibition,[1],12.2%
Nc1c(C(=O)Nc2ccccc2F)sc2nc(-c3ccco3)ccc12,inhibition,[1],19.9%
N#CC1=C(N)C(C#N)(C#N)C(c2cccnc2)C2CN(C(=O)OCc3ccccc3)CC=C12 (stereo not drawn),inhibition,[1],35.5% (active)
CCCC1OC23CCCCC2C(C#N)(C#N)C1(C#N)C(=N)O3 (stereo not drawn),inhibition,[2],19.5%
same,inhibition,[3],21%
same,inhibition,[8],20%
same,inhibition,[9],10.8%
COc1cc(C(=O)Nc2c(C(=O)O)[nH]c3ccc(Br)cc23)cc(OC)c1OC,inhibition,[1],23.4%
Cc1ccc2cc(C#N)c(SCc3nnc(-c4ccccc4[N+](=O)[O-])o3)nc2c1,inhibition,[1],25.1%
Oc1ccc(/C=N/Nc2cccc3cccnc23)c(O)c1,inhibition,[1],82.7% (active)
O=C(N=Nc1c(O)n(Cc2ccccc2)c2ccccc12)c1cc2ccccc2cc1O,inhibition,[1],54.8% (active)
COc1ccc(/C=C2\Sc3ccc(C(=O)N4CCN(Cc5ccccc5)CC4)cc3N(C)C2=O)cc1OC,inhibition,[1],46.9% (active)
CC(C)Nc1nnc(SCC(=O)Nc2ccc3c(c2)C(=O)c2ccccc2C3=O)s1,inhibition,[1],36.4% (active)
CSC[C@@H]1NC(=S)N(c2ccc(C)cc2)C1=O,inhibition,[1],38% (active)
CC[C@]1(O)C[C@@H]2CN(CCc3c([nH]c4ccccc34)[C@@](C(=O)OC)(c3cc4c(cc3OC)N(C)[C@H]3[C@@](O)(C(=O)OC)[C@H](OC(C)=O)[C@]5(CC)C=CCN6CC[C@]43[C@@H]65)C2)C1,inhibition,[2],27.1%
same,inhibition,[3],35.2%
same,inhibition,[11],42.5% (active)
same,inhibition,[12],61.2% (active)
Cc1ccc(O)c(N=CC2=C(O)c3ccccc3C2=O)c1,inhibition,[1],27.3% (active)
Cc1cccn2c(=O)c3cc(C(=O)NCCN4CCOCC4)c(=N)n(Cc4cccnc4)c3nc12,inhibition,[2],55.8% (active)
same,inhibition,[3],65.7% (active)
same,inhibition,[13],22.5%
same,inhibition,[14],20.1%
same,inhibition,[15],24.4%
same,inhibition,[16],17.3%
same,inhibition,[17],21.2%
same,inhibition,[11],57.8% (active)
same,inhibition,[12],49.1% (active)
same,inhibition,[18],28.6%
COc1ccc(Nc2nc(-c3cccnc3)nc3ccccc23)cn1,inhibition,[2],90.3% (active)
same,inhibition,[3],114% (active)
same,inhibition,[17],28.2% (active)
same,inhibition,[11],43.9% (active)
same,inhibition,[12],53.2% (active)
same,inhibition,[18],-10.3%
Cc1cccc2cc(/C=N/Nc3ccc(C(=O)O)cc3)c(Cl)nc12,inhibition,[1],43.7% (active)
COc1cccc(-c2nnc(Nc3nc4c(F)cccc4s3)o2)c1,inhibition,[1],46.2% (active)
Cc1nn(C(=O)c2ccoc2C)c(N)c1-c1ccccc1,inhibition,[2],1.59%
same,inhibition,[3],-8.2%
same,inhibition,[19],1.71%
same,activation,[20],0.39%
same,activation,[21],2.6%
COc1ncnc2c1N=C1CC(C)(C)CC(N)=C1S2,inhibition,[2],144% (active)
same,inhibition,[3],181% (active)
same,inhibition,[19],24.1% (active)
CCN1CC=C2C(C#N)=C(N)C(C#N)(C#N)[C@H](c3ccoc3)[C@H]2C1,inhibition,[2],97.5% (active)
same,inhibition,[3],114% (active)
same,inhibition,[19],10.3%
COc1ccc(N2CC(C(=O)NCCN3C(=O)S/C(=C\c4cccnc4)C3=O)CC2=O)c(OC)c1 (stereo not drawn),inhibition,[2],-1.58%
same,inhibition,[3],-8.97%
same,inhibition,[22],0.49%
